Assay outcomes (PubChem)
The full list was thinned out, with hits kept by preference.
CD40 NFkB inh: CD40 pathway inhibition in BL2 cells. BL2 NF-kB luciferase reporter, CD40L-induced, 4 h. inhibition, % at 10 µM. 83,000 tested, 0.94% active;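 active = mean inhibition of at least 50% with a set share of replicates also reaching that level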
Each line names hits and unclear results; the compound was inactive in the other large screens; [ ] = remark or other dose.

COc1ccc(-c2ccc3c(c2)[C@H]2[C@H](CCN2C(=O)Cc2ccccc2)[C@H](CO)N3C)cc1	none
O=C(COc1cccnc1[N+](=O)[O-])c1ccc(Cl)s1	CD40 NFkB inh 92
COc1ccc(-c2nc(NC(=O)c3ccco3)sc2C)cc1	CD40 NFkB inh 51
O=C(Nc1cc(F)ccc1F)N[C@H]1CC[C@H](CCn2cc(C3CCCC3)nn2)O[C@H]1CO	none
O=C(c1ccc2c(c1)OCO2)N1C[C@@H]2N[C@H](C1)C2c1ccc(/C=C/c2ccccc2)cc1 (stereo partly specified)	none
C[C@H](CO)N1C[C@H](C)[C@@H](CN(C)Cc2ccccc2C(F)(F)F)OCc2ccccc2-c2c(n(C)c3ccccc23)C1=O	none
Cc1cc(C=O)c(C)c2c1[nH]c1ccccc12	none
O=C(CN1CCN(Cc2ccccc2Cl)C1=O)NC1CCCCCCC1	none
N#C[C@H]1[C@@H](c2ccc(C#Cc3ccc(F)cc3)cc2)[C@H](CO)N1C(=O)Nc1ccc(F)cc1	none
COc1ccc(C2NC(C(=O)O)Cc3c2[nH]c2ccccc32)cc1OC (stereo unspecified)	none
CNC[C@@H]1Oc2ccc(N)cc2C(=O)N(C)C[C@H]1C	none
COc1ccc(S(=O)(=O)N(C)C[C@H]2OCc3ccccc3-c3c(n(C)c4ccccc34)C(=O)N([C@@H](C)CO)C[C@H]2C)cc1	none
CNC[C@H]1Oc2ccccc2C(=O)N(C)C[C@@H]1C	none
O=C(Cc1ccccc1)N1C[C@@H]2[C@H](c3ccccc31)[C@H](CO)N2C(=O)C1CC1	none
Cc1noc(C)c1S(=O)(=O)N(C)C[C@H]1OCc2ccccc2-c2ccccc2C(=O)N([C@@H](C)CO)C[C@@H]1C	none
COc1ccc(CNC(=O)c2noc3c2CCCCC3)cc1	none
COc1ccc(C(=O)NC2c3ccccc3-c3ccccc32)cc1	none
COc1cccc(-c2cn(CC[C@@H]3CC[C@H](NC(=O)CC4CC4)[C@@H](CO)O3)nn2)c1	none
CC(=O)NC[C@H]1[C@H](c2ccc(C3=CCCC3)cc2)[C@@H](CO)N1Cc1cccnc1	none
CC(=O)N1C[C@@H]2C(c3ccccc3)[C@H](C1)N2C(C)=O (stereo partly specified)	none
C[C@H](CO)N1C[C@H](C)[C@H](CN(C)C(=O)Nc2ccccc2C(F)(F)F)OCc2ccccc2-c2c(n(C)c3ccccc23)C1=O	none
O=C(C[C@@H]1CC[C@@H]2[C@H](COC[C@H](O)CN2C(=O)c2ccc3c(c2)OCO3)O1)NCCN1CCCC1	none
CC1CCN(S(=O)(=O)c2ccc3c(c2)oc(=O)n3C)CC1	none
Cc1ccc(C(=O)NCCN(C)C)c(C)c1	none
Cc1ccccc1-c1ccc([C@@H]2[C@H](CO)N3C(=O)CN(C(=O)c4ccncc4)C[C@@H]23)cc1	none
COc1cc(C=CC(=O)c2cc(OC)c(OC)c(OC)c2)cc(OC)c1OC	CD40 NFkB inh 65
COc1cccc(CN(C)C[C@H]2OCc3ccccc3-c3ccccc3C(=O)N([C@@H](C)CO)C[C@H]2C)c1	none
O=C(NCC[C@H]1CC[C@H](NS(=O)(=O)c2ccc(F)cc2)[C@H](CO)O1)Nc1ccc(Cl)cc1	none
COc1ccccc1C(=O)N1C[C@H]2[C@@H](c3ccccc31)[C@H](CO)N2C(=O)C1CCCC1	none
C[C@@H]1CCCCO[C@H](CN(C)Cc2ccc(Cl)c(Cl)c2)[C@@H](C)CN([C@H](C)CO)C(=O)c2cc(NS(=O)(=O)c3cccs3)ccc2O1	none
C[C@H]1CN([C@@H](C)CO)C(=O)CCCn2cc(nn2)CO[C@H]1CN(C)Cc1ccc2c(c1)OCCO2	none
O=C(Nc1ccc2c(c1)[C@H]1C[C@@H](CC(=O)N3CCCCC3)O[C@@H](CO)[C@H]1O2)NC1CCCC1	none
COc1cccc(NC(=O)N2CC(=O)N3[C@H](CO)[C@H](c4ccc(C5=CCCCC5)cc4)[C@@H]3C2)c1	none
CCCC#Cc1ccc2c(c1)[C@H]1[C@H](CCN1C(=O)C1CCCCC1)[C@@H](CO)N2	none
Nc1nc(N)c2cc(Sc3cccc(C(F)(F)F)c3)ccc2n1	none
CCCN1[C@@H]2Cn3c(ccc(/C=C/c4ccccc4)c3=O)[C@H]1[C@@H](C(=O)NCC1CC1)[C@@H]2CO	none
C[C@H](CO)N1C[C@H](C)[C@@H](CN(C)Cc2ccc(C(F)(F)F)cc2)Oc2ccc(NS(=O)(=O)c3ccc(Cl)cc3)cc2CC1=O	CD40 NFkB inh 52
Cc1ccc(Cn2c(C)c3cnn(CC(=O)NC4CCCC4)c(=O)c3c2C)cc1	none
N#C[C@H]1[C@H](c2ccccc2-c2ccc(F)cc2)[C@H](CO)N1C(=O)NC1CCCCC1	none
O=C(c1ccccn1)N1CC[C@@H]2[C@H]1c1cc(Br)ccc1N[C@@H]2CO	none
O=C(Nc1ccccc1)N1C[C@@H]2[C@H](c3ccccc31)[C@H](CO)N2Cc1cocn1	none
C[C@@H]1CN([C@@H](C)CO)C(=O)c2c(c3ccccc3n2C)-c2ccccc2CO[C@@H]1CN(C)C(=O)Nc1ccccc1C(F)(F)F	CD40 NFkB inh 55[25 µM]
COc1ccc(C(=O)O/N=C2\C(=O)N(C)c3ccccc32)cc1	CD40 NFkB inh 60
C[C@H](CO)N1C[C@H](C)[C@@H](CN(C)C(=O)c2ccc(F)cc2)OCc2ccccc2-c2c(n(C)c3ccccc23)C1=O	none
Cc1cccc(-c2ccc(C3[C@@H]4CN(C(=O)C5CCCCC5)C[C@H]3N4)cc2)c1 (stereo partly specified)	none
CC(C)NC(=O)Nc1ccc2c(c1)C(=O)N(C)C[C@@H](C)[C@H](CN(C)C)O2	none
CC(=NNc1nc2ccccc2o1)c1ncccn1	CD40 NFkB inh 79.6
N#C[C@H]1[C@@H](c2ccc(C#CC3CCCCC3)cc2)[C@@H](CO)N1C(=O)Nc1ccc(F)cc1	CD40 NFkB inh 62[25 µM]
COc1cccc(-c2ccc(C3[C@H]4CNC[C@@H]3N4Cc3ccc4c(c3)OCO4)cc2)c1 (stereo partly specified)	none
C[C@H]1CN(C)C(=O)c2cc(N)ccc2O[C@H]1CN(C)S(C)(=O)=O	none
COCC(=O)N1C[C@@H]2[C@H](c3ccccc31)[C@H](CO)N2C(=O)NC(C)C	none
O=C1C(F)=CC(COC(c2ccccc2)(c2ccccc2)c2ccccc2)OC1n1cc(F)c(=O)[nH]c1=O (stereo unspecified)	CD40 NFkB inh 101
O=c1onc(-c2ccccc2)c2ccccc12	none
COc1ccc2nc(C)[nH]c(=O)c2c1	none
C[C@@H]1CN([C@@H](C)CO)C(=O)c2c(c3ccccc3n2C)-c2ccccc2CO[C@H]1CN(C)C(=O)Nc1ccccc1C(F)(F)F	CD40 NFkB inh 64[25 µM]
N#C[C@H]1[C@H](c2ccc(C#Cc3ccccc3F)cc2)[C@@H](CO)N1C(=O)C1CC1	CD40 NFkB inh 50.4[25 µM]
O=c1[nH]c(=O)n(C2CCCO2)cc1F (stereo unspecified)	none
Cc1ccc(-c2nnc(-c3ccc4c(c3)OCO4)o2)cc1	none
COc1ccccc1-c1ccc([C@H]2[C@@H](C#N)N(C(=O)C3CCC3)[C@H]2CO)cc1	none
C[C@H](CO)N1C[C@H](C)[C@@H](CN(C)C(=O)NC2CCCCC2)Oc2ccc(NS(=O)(=O)c3cn(C)cn3)cc2CC1=O	none
CC(=O)N1[C@@H]2CN(S(C)(=O)=O)C[C@H]1C2c1ccc(-c2ccc(F)cc2)cc1 (stereo partly specified)	none
N#C[C@H]1[C@@H](c2ccccc2)[C@H](CO)N1C(=O)c1ccc2c(c1)OCO2	none
Cc1ccccc1C(=O)Nc1c(C(=O)N(CCN(C)C)Cc2ccco2)oc2ccccc12	none
CCCc1cn(CC[C@H]2CC[C@@H](NC(=O)Cc3cccnc3)[C@H](CO)O2)nn1	none
O=C(C1CCCC1)N1CC(=O)N2[C@@H](CO)[C@@H](c3ccc(C#Cc4cccc(F)c4)cc3)[C@@H]2C1	none
